# SRC1 inh: SRC1 coactivator transcriptional activity inhibitors, primary screen, cell-based, luminescence; Nuclear receptor coactivator 1 (Homo sapiens), Q15788; HEK293 GAL4-SRC1 luciferase reporter; inhibition, % at 3.6 µM; hit rate 0.12% among 360,000; AID 588354, 2011;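 active = inhibition above the campaign mean plus 3 SD, with each screening campaign given its own cutoff, cut at about 60% in these data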;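 note: 0% = DMSO treated cells and 100% = gossypol at 36 µM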
# LRH-1 inv ag: LRH-1 (NR5A2) inverse agonists, primary screen, cell-based, luminescence, HEK293T, StAR-luciferase reporter | Nuclear receptor subfamily 5 group A member 2 (Homo sapiens), O00482 | LRH-1 transfected, 24 h | inhibition, % at 3.6 µM | hit rate 0.13% among 360,000;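 active = inhibition above the mean inhibition of all tested compounds plus 3 SD, cut at about 73% in these data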;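 note: 0% = DMSO wells and 100% = reporter-only cells lacking LRH-1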
# NR2F2 inh: NR2F2 transcriptional activity inhibitors, primary screen, cell-based, luciferase reporter, HEK293T, luminescence; COUP transcription factor 2 (Homo sapiens), P24468; HEK293T NGFI-A luciferase reporter; inhibition, % at 8.6 µM; hit rate 0.7% among 370,000; AID 686940, 2013;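 active = inhibition above a per-plate cutoff, mean inhibition of test wells between control levels plus 3 SD, cut at about 38% in these data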;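 note: cells cotransfected with COUP-TFII expression vector driving the NGFI-A reporter; 0% = median of COUP-TF2 test wells and 100% = reporter-only cells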
# NCOA3 inh: SRC3 coactivator transcriptional activity inhibitors, primary screen, cell-based, luminescence | AID 588352, 2011 | hit rate 0.17% among 360,000 | Nuclear receptor coactivator 3 (Homo sapiens), Q9Y6Q9 | inhibition, % at 3.6 µM | HEK293 GAL4-SRC3 luciferase reporter;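 active = inhibition above a per-campaign cutoff, the mean of all compounds plus 3 SD, cut at about 60% in these data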;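 note: 0% = DMSO-treated cells and 100% = gossypol-treated cells at 36 µM; higher means less SRC3-driven luciferase light from the GAL4 reporter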
# NCOA2 inhibitor: inhibition of GAL4-SRC2 driven luciferase reporter, primary screen, SRC2 inhibitor project, cell-based, luminescence; hit rate 0.17% among 370,000; AID 651957, 2012; Nuclear receptor coactivator 2 (Homo sapiens), Q15596; HEK293 GAL4-SRC2 luciferase reporter; inhibition, % at 9 µM;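 active = inhibition above the mean inhibition of all tested compounds plus 3 SD, set per campaign, cut at about 52% in these data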;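 note: 0% = DMSO treated cells and 100% = cells given Gossypol at 36 µM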
# Gal4-VP16 ctr: Gal4-VP16 luciferase reporter inhibitors, counter-screen for COUP-TFII antagonist project, cell-based, luminescence, HEK293; shares compounds with NR2F2 inh; inhibition, % at 8.5 µM; hit rate 25% among 2,500; AID 687007, 2013; in the data active = inhibition above about 13%
# COUP-TFII conf: NR2F2 transcriptional activity inhibitors, confirmation, cell-based, luciferase reporter, HEK293, triplicate; shares compounds with NR2F2 inh; HEK293 NGFI-A luciferase reporter, luminescence; inhibition, % at 8.5 µM; hit rate 45% among 2,500;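 active = mean inhibition over three repeats above a set limit taken from the earlier primary screen, cut at about 38% in these data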;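 note: 100% = cells given the luciferase reporter alone without the COUP-TF2 vector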
# * hit, by the source's call; / = no result given. Shown are actives, neighbours in structure and some others; about 0.81% of the full set was active somewhere.
SMILES,SRC1 inh,LRH-1 inv ag,NR2F2 inh,NCOA3 inh,NCOA2 inhibitor,Gal4-VP16 ctr,COUP-TFII conf
CC(NC(=O)CN(C)CC(=O)Nc1ccccc1Br)c1ccccc1 (centres undefined),-12.5,0.1,-0.8,-7.9,-45.2,/,/
COc1cc2c(cc1OC)C(c1ccc(-c3ccc(Cl)c(Cl)c3)o1)=NCC2,17.2,22.9,50.7*,31.1,27.7,9.2,45.5*
O=c1c2cc3ccccc3nc2ncn1CCc1ccc(Cl)cc1,/,9.8,-2.5,/,-0.8,/,/
Cc1cc(Cl)c(S(=O)(=O)NC2CCCC2)cc1OCC(=O)NC1CCCCC1,16.9,6.4,52.7*,17.0,13.5,2.7,52.7*
O=C(c1cc2nc(-c3ccc(F)cc3)cc(C(F)(F)F)n2n1)N1CCCCC1c1cccnc1 (centres undefined),13.4,10.5,41.2*,27.0,10.5,9.3,57.3*
Cc1cc(=O)n(C)c2ccccc12,6.0,7.4,-20.4,-3.1,-28.1,/,/
COc1ccc(C(=O)Nc2ccc(Oc3ncnc4sc(-c5ccccc5)cc34)cc2)cc1OC,-5.0,-4.9,13.6,10.7,2.8,/,/
Cc1cc(C)cc(C(=O)Nc2nc3ccccc3[nH]2)c1,-55.3,-108.6,-39.8,-50.5,-52.8,/,/
O=C(COc1ccc(Br)cc1Cl)NC1CCCCC1,-102.2,-36.6,-7.2,-61.1,-21.6,/,/
Cc1cc(C)nc(NC(N)=NCCc2ccccc2)n1,38.4,48.1,42.5*,50.6,24.8,-11.7,19.1
Cc1ccc(Oc2ccccc2NC(=O)CSCC(=O)Nc2cc(C)on2)cc1,42.5,15.3,62.2*,4.1,0.3,3.7,48.7*
O=C(CNc1cccc([N+](=O)[O-])c1)N1CCN(S(=O)(=O)c2ccc(Cl)cc2)CC1,0.8,16.6,-3.2,10.0,7.9,/,/
COc1cccc(OCc2cc(C(=O)N3CCC(c4ccncc4)CC3)no2)c1,2.7,6.3,48.9*,18.3,17.5,-2.2,30.9
Cc1cc(C)nc(SCC(=O)Nc2ccnc3ccccc23)n1,26.9,35.2,64.6*,34.1,26.5,2.8,59.7*
CCC[C@H]1[C@@H](O)CC[C@@]23CCCN2C(=O)CCC[C@@H]13,/,/,-12.8,/,/,/,/
CC(C)c1ccc(CN2CCN(C(=O)CSc3nnnn3C3CC3)CC2)cc1,20.1,27.5,63.3*,17.6,25.9,0.9,50.6*
O=C(NCC1CCN(C(=O)C(=O)c2cc3ccccc3o2)CC1)c1cc(C(F)(F)F)cc(C(F)(F)F)c1,/,/,2.6,/,28.4,/,/
COCCn1c(C)cc(C2=NNC(=Nc3ccccc3F)SC2)c1C,83.8*,87.1*,90.0*,85.0*,84.1*,35.7*,80.5*
COC(=O)c1c(-c2ccccc2)[nH]c(-c2nccc3ccccc23)c1C(=O)OC,-10.1,16.4,-23.2,-6.9,-14.3,/,/
O=C(Nc1ccc(F)c(Cl)c1)C1Cc2c(-c3ccco3)ccnc2O1 (centres undefined),8.2,-4.1,40.6*,19.8,5.4,1.8,16.5
COc1ccc(CC(=O)Nc2ccc(-c3cn4cccc(C)c4n3)cc2)cc1OC,6.0,4.4,-5.2,-0.7,-0.1,/,/
COc1cccc(Oc2ccc(S(=O)(=O)N3CCOCC3)cc2[N+](=O)[O-])c1,-7.4,-3.6,44.2*,2.6,-6.1,-9.0,0.1
O=C(CCCN1C(=O)/C(=C/c2ccccc2)SC1=S)NCCCn1ccnc1,7.2,12.4,34.7,23.6,41.6,/,/
COc1ccc(-n2nc([N+](=O)[O-])c(=NCc3ccco3)n2O)cc1,-47.1,-40.1,-18.9,-44.2,-20.9,/,/
COc1cc2c(cc1OC)C(c1ccc(-c3cc(Cl)ccc3Cl)o1)=NCC2,8.3,8.2,/,-7.5,/,/,/
SMILES,SRC1 inh,LRH-1 inv ag,NR2F2 inh,NCOA3 inh,NCOA2 inhibitor,Gal4-VP16 ctr,COUP-TFII conf
CCOC(=O)Cc1nn(Cc2nc(-c3ccc(C#N)cc3)cs2)c(=O)c2ccccc12,3.2,-11.3,39.4*,10.5,23.2,16.8*,16.7
COc1ccc2c(c1OC)C(=O)N1N=C(c3ccc(Cl)cc3)CC21 (centres undefined),-36.6,2.8,-15.9,14.1,22.8,/,/
C=C(C(=O)c1ccccc1)C(c1ccccc1)C(C)C(=O)c1ccccc1 (centres undefined),14.2,4.8,-21.0,28.0,38.1,/,/
O=C(NC1CCCCC1)C(c1ccccc1F)N(Cc1ccco1)C(=O)Cn1nnc2ccccc21 (centres undefined),4.1,23.9,-11.5,17.7,2.2,/,/
COc1cccc(C(C)(O)c2nc(-c3ccc(S(C)(=O)=O)cc3)cs2)c1 (centres undefined),9.9,43.5,40.4*,12.7,8.6,3.5,4.7
C[C@@H]1C[C@@H]2O[C@H]2CCCCC(=O)Cc2cc(O)cc(O)c2C(=O)O1,/,/,63.5*,/,40.8,59.2*,65.4*
CCCCC(=O)NC(c1cccc([N+](=O)[O-])c1)c1ccc2cccnc2c1O (centres undefined),24.8,11.1,30.2,21.9,43.7,/,/
CC1CN(c2nc3ccccc3nc2SCC(=O)N2CCN(S(=O)(=O)c3ccccc3)CC2)CC(C)O1 (centres undefined),/,/,42.7*,/,11.9,3.0,9.6
Cn1nc(C(C)(C)C)cc1C(=O)NCC1CCN(C(=O)C(=O)c2cc3ccccc3o2)CC1,/,/,40.5*,/,-8.8,-3.3,10.8
O=C(Nc1nc2cc3c(cc2s1)OCCO3)C1=COCCO1,54.3,44.2,81.2*,65.2*,68.2*,56.5*,76.7*
Cc1ccc(C)c(N2CCN(C(=O)CCS(=O)(=O)c3ccc4c(c3)NC(=O)CO4)CC2)c1,27.6,29.9,42.5*,37.3,39.6,5.0,22.6
CN(c1ccccc1C(=O)NCc1ccccc1Cl)S(=O)(=O)c1ccccc1,1.9,9.3,24.9,7.0,-7.0,/,/
Cc1ccccc1C(=O)N1CCC(C(=O)Nc2cccc(S(=O)(=O)N3CCCCC3)c2)CC1,5.9,9.8,33.5,-0.2,10.3,/,/
O=C(Nc1ccc(-c2nc3ccccc3o2)cc1)c1ccc(N2C(=O)C3C4C=CC(C4)C3C2=O)cc1 (centres undefined),8.9,7.7,41.1*,43.5,7.7,-19.7,39.5*
O=C1CC(c2ccc3c(c2)OCO3)Sc2nc3ccccc3n21 (centres undefined),29.3,39.1,42.2*,37.3,2.4,-72.3,35.7
Cc1cc(Cl)c(S(=O)(=O)N2CCCCCC2)cc1OCC(=O)NC1CCCCC1,7.8,13.4,-5.6,0.4,-15.8,/,/
O=C(CSc1nnnn1C1CC1)N1CCN(c2cccc(Cl)c2)CC1,7.4,-8.1,27.1,-15.8,19.8,/,/

# High-throughput results as filed in PubChem.
